Assay results published in PubChem BioAssay (NCI).
About 83,000 compounds went through this panel and 20% of them were active in at least one assay; those are over-represented in the sample as a whole.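 For each line, cells grew in 96-well plates with the test compound present at a single concentration for 48 hours.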 Activity calls are given as the source filed them. How the source made its calls: active means growth percent below 10; inactive means the rest.

tested on: RPMI-8226 leukemia; experiment: NCI-60 one-dose screen, 48 h (100 = growth as untreated, 0 = no growth, -100 = all killed); settings: 10 µM unless noted

Row | Compound | growth
1 | CN(C)C(=O)c1cc(-c2ccc3ncnc(N4CCc5cc(F)c(Cl)cc54)c3c2)cnc1N | -34.6% (active)
2 | CN1C(=O)C2(C(C#N)=C(c3ccc(Cl)cc3)Nc3c2c(-c2ccccc2)nn3-c2ccccc2)c2ccccc21 (stereo not given) | 60.3% (inactive)
3 | Cc1ccc2c(c1)/C(=C/C(=O)c1cc3ccccc3oc1=O)C(=O)N2 | 36.7% (inactive)
4 | N#CC1=C(c2cccs2)Nc2c(c(-c3ccccc3)nn2-c2ccccc2)C12C(=O)Nc1ccc(Cl)cc12 (stereo not given) | 13.3% (inactive)
5 | O=C(NC(=S)N1CCN(c2ncnc3c2cnn3-c2ccccc2)CC1)c1ccc(Br)cc1 | 83.4% (inactive)
6 | Nc1nnc(-c2cncc(Br)c2)c(-c2c[nH]c3ccc(Cl)cc23)n1 | 48.5% (inactive)
7 | COc1ccc(C2=NN(C(=O)[C@H]3[C@@H](c4ccco4)c4sc(=O)[nH]c4S[C@@H]3C)C(c3ccc4ccccc4c3)C2)cc1 (stereo not given in full) | 8.59% (active)
8 | CCOc1ccc2[nH]c(=O)c(C(c3nnnn3CC3CCCO3)N3CCN(Cc4ccccc4)CC3)cc2c1 (stereo not given) | 99.1% (inactive)
9 | FC(F)(F)c1cc2c(Cl)ncnc2n1CCC1CCOCC1 | 72.2% (inactive)
10 | COc1cc(/C=C/C(=O)c2cnn(-c3cc(=O)[nH]c4ccc(C)cc34)c2C)cc(OC)c1OC | -40.2% (active)
11 | O=C(N/N=C/c1c[nH]c2ccccc12)Nc1ccccc1Cl | 7.68% (active)
12 | Nc1nn2c(-c3cc4ccccc4oc3=O)ccnc2c1N=Nc1ccccc1 | 105% (inactive)
13 | Cc1ccc(C(=O)Nc2cc(-c3ccncc3)cc(C(F)(F)F)c2)cc1C#Cc1cnc2cccnn12 | 20% (inactive)
14 | COc1ccc(C(=O)/C=C/c2ccc3c(c2)OCCO3)cc1S(N)(=O)=O | 59.2% (inactive)
15 | FC(F)(F)c1cc2c(Cl)ncnc2n1CCN1CCCCC1 | 102% (inactive)
16 | COc1ccc2[nH]cc(-c3cc4nc(-c5cn(C)c6ncccc56)cc(N)n4n3)c2c1 | -33.4% (active)
17 | Nc1nc(-c2ccccc2)c(N=Nc2ccc(Cl)cc2Cl)s1 | 7.32% (active)
18 | COc1ccc(NC(=O)Cn2c(/C=C/c3ccc([N+](=O)[O-])cc3)nc3ccccc3c2=O)cc1 | 90.6% (inactive)
19 | C[C@@H]1[C@H]2C[C@@H](C[C@H]1NCc1nc3ccccc3n1C1CCCCCC1)C2(C)C | 27.6% (inactive)
20 | COc1ccc(NC(=O)Cn2c(/C=C/c3cccc(Br)c3)nc3ccccc3c2=O)cc1 | 42.5% (inactive)
21 | Cc1ccc(-c2cc(C(=O)N=Nc3c(O)[nH]c4ccc(F)cc34)c3ccccc3n2)cc1 | 103% (inactive)
22 | CCOC(=O)c1ccc(NC(=S)NC(=O)c2ccc(NC(=O)C(C)C)cc2OC)cc1 | 0.989% (active)
23 | CCCSc1nnc(-c2c(C)nc3sccn23)o1 | 70.3% (inactive)
24 | Cc1ccc(N=Nc2c(N)nn3c(-c4cc5ccccc5oc4=O)ccnc23)cc1 | 9.76% (active)
25 | O=C(N/N=C/c1ccc(Cl)o1)c1[nH]c2ccc(Br)cc2c1-c1ccccc1 | 1.15% (active)
